Measurements taken from PubChem BioAssay (Tox21).
Results filed as inconclusive are left out. A call without a number means that no potency is given here. Active and inactive are the calls of the source. Unless noted, the call rests on the fitted dose curve.

How the values were obtained:
[1] = Nuclear factor erythroid 2-related factor 2/antioxidant responsive element (Nrf2/ARE) small molecule agonists: qHTS cell viability counter screen in human keratinocytes (AID 1919968; active means well fitted curve in the direction sought with a large enough effect in the repeat runs; an effect the other way counts as inactive or inconclusive; further: nearly all actives have a fitted effect of over 55% in size; further: potency means the concentration at half of the fitted maximal effect)
How it was run: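 Cytotoxicity was multiplexed with the Nrf2/ARE luciferase assay in the same wells. Stably transfected HaCaT keratinocytes were treated with test compounds for 23 h at 37 C. Cell viability was then measured by CellTiter-Fluor fluorescence.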

[2] = Nuclear factor erythroid 2-related factor 2/antioxidant responsive element (Nrf2/ARE) small molecule agonists: luciferase reporter gene qHTS assay in human keratinocytes (AID 1919969); further: nearly all actives have a fitted effect of over 35% in size; further: potency means the concentration at half of the fitted maximal effect
[3] = biological target: Gonadotropin-releasing hormone receptor (Homo sapiens) (UniProt P30968); test: Human gonadotropin-releasing hormone receptor (GnRHR) small molecule agonists, calcium flux assay in GnRHR-HEK293 cells (AID 1920063); further: nearly all actives have a fitted effect of over 35% in size
How it was run: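 Agonist activity was measured as intracellular calcium flux in HEK293 cells engineered to stably express human GnRHR. After dye loading for 1 hour at 37 C, compounds in DMSO were added and fluorescence was followed for 3 minutes.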

[4] = biological target: KiSS-1 receptor (Homo sapiens) (UniProt Q969F8); test: Human kisspeptin (KISS1R) small molecule agonists, calcium flux assay in KISS1R-HEK293 cells (AID 1920064; active means well fitted curve in the direction sought with a large enough effect in the repeat runs; an effect the other way counts as inactive or inconclusive)
How it was run: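 Agonist activity is monitored as intracellular calcium rise in engineered HEK293 cells carrying human KISS1R. Cells are dye-loaded for 1 h at 37 C before compound addition, and fluorescence is recorded for 3 min.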

[5] = G protein-coupled receptor (GPCR) small molecule agonists, calcium flux assay: HEK293 wild type cell line counter screen (AID 1920065)
How it was run: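 Seed cells, incubate 18 h (37 C, 5% CO2); add calcium dye, 1 h at 37 C; pin-transfer compounds, ATP control or DMSO; read fluorescence 480/540 nm each second for 3 min.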

[6] = p53 small molecule agonists, cell-based qHTS assay with human liver microsomes (AID 1963577)
How it was run: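 Fluorescence of the beta-lactamase reporter in p53RE-bla cells, detected with LiveBLAzer substrate (2 h, room temperature, dark), served as the read-out after 16 h compound exposure at 37 C with human liver microsomes and NADPH, each 0.5 mg/mL final.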

[7] = p53 small molecule agonists, cell-based qHTS assay with rat liver microsomes (AID 1963578)
How it was run: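 Cells carrying a p53 response element–beta-lactamase reporter were plated and rested 5 h, then dosed with compound in DMSO plus rat liver microsomes and NADPH, each at 0.5 mg/mL final. After 16 h at 37 C, LiveBLAzer substrate was added for 2 h.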

[8] = p53 small molecule agonists, cell-based qHTS assay with human liver microsomes: qHTS cell viability counter screen (AID 1963579); further: nearly all actives have a fitted effect of over 45% in size
How it was run: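 Cytotoxicity counter screen: p53RE-bla, 4,000 cells/well; 5 h settle, 37 C/5% CO2; cpd + HLM 0.5 mg/mL + NADPH 0.5 mg/mL (final); 16 h, 37 C; CellTiter-Glo, 30 min RT, luminescence.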

[9] = p53 small molecule agonists, cell-based qHTS assay: qHTS cell viability counter screen (AID 1963581); further: nearly all actives have a fitted effect of over 45% in size
How it was run: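 Viability was counter-screened in parallel with the p53 agonist reporter by measuring intracellular ATP luminescence in the same HCT-116 p53RE-bla wells after 16 h compound treatment at 37 C.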

[10] = p53 small molecule agonists, cell-based qHTS assay (AID 1963582; active means well fitted activation curve with a large enough effect in the signal ratio in the repeat runs, not every such curve was filed as active; the % refers to the signal ratio)
How it was run: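 Cells carrying a p53-responsive bla reporter are treated with test compounds for 16 h at 37 C; beta-lactamase activity is then detected with LiveBLAzer B/G FRET substrate after 2 h at room temperature.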

[11] = biological target: 5-hydroxytryptamine receptor 2A (Homo sapiens) (UniProt P28223); test: 5-hydroxytryptamine receptor 2A (HTR2A) small molecule antagonists, cell-based qHTS assay (AID 1963586); further: nearly all actives have a fitted effect of over 45% in size
How it was run: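 CHO cells stably expressing human HTR2A were plated for 18 h at 37 C, then loaded with calcium dye for 1 h. Compounds were preincubated 5 min at room temperature before DOI (4 nM solution) was added. Kinetic fluorescence was read for 3 min.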

[12] = biological target: 5-hydroxytryptamine receptor 2A (Homo sapiens) (UniProt P28223); test: 5-hydroxytryptamine receptor 2A (HTR2A) small molecule agonists, cell-based qHTS assay (AID 1963587); further: nearly all actives have a fitted effect of over 30% in size
How it was run: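 Kinetic calcium-flux fluorescence (2 min, 1 sec intervals) after compound addition in agonist mode. HTR2A-CHO cells were cultured 18 h, then dye-loaded 1 h at 37 C.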

[13] = biological target: Muscarinic acetylcholine receptor M1 (Homo sapiens) (UniProt P11229); test: Cholinergic receptor muscarinic 1 (CHRM1) small molecule antagonists, cell-based qHTS assay (AID 1963588); further: nearly all actives have a fitted effect of over 40% in size
How it was run: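 Compounds were tested at 15 concentrations in three independent runs. Dye-loaded CHRM1-CHO cells were exposed 5 min at room temperature before stimulation by acetylcholine added at 50nM. Intracellular calcium was read kinetically on FDSS for 3 min.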

[14] = cAMP Responsive Elements (CRE) small molecule agonists, cell-based qHTS assay (AID 1963590)
How it was run: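 Cells carrying a CRE-driven beta-lactamase reporter (HEK 293T) are seeded, incubated overnight (18 h), and treated with test compounds for 3 h at 37 C; reporter activity is then detected with a FRET substrate after 2 h at room temperature.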

[15] = cAMP Responsive Elements (CRE) small molecule antagonists, cell-based qHTS assay (AID 1963591; active means well fitted inhibition curve with a large enough effect in the signal ratio in the repeat runs, not every such curve was filed as active; the % refers to the signal ratio)
How it was run: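 Cells (CRE-bla HEK 293T, DMEM with 10% dialyzed FBS and 25 mM HEPES) are seeded and incubated 18 h. Compounds are added with NKH477 agonist at 0.25 uM final for 3 h, then FRET substrate for 2 h.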

[16] = biological target: Beta-2 adrenergic receptor (Homo sapiens) (UniProt P07550); test: Adrenergic beta2 receptor (ADRB2) small molecule antagonists, cell-based qHTS assay (AID 1963592); further: series mostly up to about 92 µM; nearly all actives have a fitted effect of over 50% in size
How it was run: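 Assay format: CHO-ADRB2 cells, 18-20hr seeding at 37C/5% CO2, then compound plus 1nM isoproterenol agonist mix for 0.5hr RT. Homogeneous time-resolved fluorescence cAMP detection after 1hr, expressed as 665/615 nm ratio.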

[17] = biological target: D(2) dopamine receptor (Homo sapiens) (UniProt P14416); test: Dopamine D2 receptor (DRD2) small molecule agonists, cell-based qHTS assay (AID 1963594); further: nearly all actives have a fitted effect of over 35% in size
How it was run: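 cAMP accumulation in DRD2-HEK293 cells measured by HTRF after 1 h detection; compounds added 10 min before NKH477 (200nM […]) forskolin-analogue stimulation, 30 min at room temperature, with Ro20-1724 present at 0.1 mM final.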

[18] = biological target: D(2) dopamine receptor (Homo sapiens) (UniProt P14416); test: Dopamine D2 receptor (DRD2) small molecule antagonists, cell-based qHTS assay (AID 1963595; active means well fitted inhibition curve with a large enough effect in the signal ratio in the repeat runs, with a control signal flat; the % refers to the signal ratio)
How it was run: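 Antagonist mode in DRD2-HEK293 cells: after compound addition with 0.1 mM Ro20-1724, cells received quinpirole (12 nM) and NKH477 (200 nM) for 30 min at room temperature; HTRF cAMP read after 1 h detection.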

[19] = biological target: Muscarinic acetylcholine receptor M1 (Homo sapiens) (UniProt P11229); test: Cholinergic receptor muscarinic 1 (CHRM1) small molecule agonists, cell-based qHTS assay (AID 1963589); further: nearly all actives have a fitted effect of over 35% in size
How it was run: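 Cells were plated and incubated 18 h at 37 C/5% CO2, loaded with calcium dye for 1 h at 37 C, then treated with compounds in DMSO. Fluorescence was recorded kinetically at 1 sec intervals.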

[20] = p53 small molecule agonists, cell-based qHTS assay with rat liver microsomes: qHTS cell viability counter screen (AID 1963580); further: nearly all actives have a fitted effect of over 45% in size
How it was run: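 Rat liver microsome (0.5 mg/mL final) and NADPH (0.5 mg/mL final) co-incubation with compounds for 16 h at 37 C on HCT-116 p53RE-bla cells; cytotoxicity taken from intracellular ATP luminescence.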

Sequence of 5-hydroxytryptamine receptor 2A (Homo sapiens) (P28223 whole entry, looked up): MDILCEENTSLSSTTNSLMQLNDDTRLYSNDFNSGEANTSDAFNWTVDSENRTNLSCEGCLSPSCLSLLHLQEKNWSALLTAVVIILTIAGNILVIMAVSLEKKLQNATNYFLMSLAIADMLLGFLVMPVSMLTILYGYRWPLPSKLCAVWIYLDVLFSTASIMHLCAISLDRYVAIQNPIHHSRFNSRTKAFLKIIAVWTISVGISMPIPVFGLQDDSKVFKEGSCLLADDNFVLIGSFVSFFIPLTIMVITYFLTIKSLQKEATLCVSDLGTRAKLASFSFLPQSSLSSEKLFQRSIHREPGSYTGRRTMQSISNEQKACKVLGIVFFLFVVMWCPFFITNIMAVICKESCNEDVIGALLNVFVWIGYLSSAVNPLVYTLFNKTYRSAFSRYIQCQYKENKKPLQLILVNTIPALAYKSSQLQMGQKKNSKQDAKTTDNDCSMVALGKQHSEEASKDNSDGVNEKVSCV
Sequence of D(2) dopamine receptor (Homo sapiens) (P14416 whole entry, looked up): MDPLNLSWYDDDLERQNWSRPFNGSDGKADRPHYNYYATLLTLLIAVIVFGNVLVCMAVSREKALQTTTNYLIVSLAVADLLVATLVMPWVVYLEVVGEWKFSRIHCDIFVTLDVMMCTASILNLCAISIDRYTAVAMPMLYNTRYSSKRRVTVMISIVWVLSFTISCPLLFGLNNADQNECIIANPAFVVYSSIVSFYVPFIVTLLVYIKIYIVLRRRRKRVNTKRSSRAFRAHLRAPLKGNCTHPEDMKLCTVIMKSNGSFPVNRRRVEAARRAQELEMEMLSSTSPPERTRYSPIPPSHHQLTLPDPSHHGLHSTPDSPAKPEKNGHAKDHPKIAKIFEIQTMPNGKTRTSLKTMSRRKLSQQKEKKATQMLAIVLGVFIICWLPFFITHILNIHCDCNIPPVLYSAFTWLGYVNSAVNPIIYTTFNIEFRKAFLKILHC
Sequence of Beta-2 adrenergic receptor (Homo sapiens) (P07550 whole entry, looked up): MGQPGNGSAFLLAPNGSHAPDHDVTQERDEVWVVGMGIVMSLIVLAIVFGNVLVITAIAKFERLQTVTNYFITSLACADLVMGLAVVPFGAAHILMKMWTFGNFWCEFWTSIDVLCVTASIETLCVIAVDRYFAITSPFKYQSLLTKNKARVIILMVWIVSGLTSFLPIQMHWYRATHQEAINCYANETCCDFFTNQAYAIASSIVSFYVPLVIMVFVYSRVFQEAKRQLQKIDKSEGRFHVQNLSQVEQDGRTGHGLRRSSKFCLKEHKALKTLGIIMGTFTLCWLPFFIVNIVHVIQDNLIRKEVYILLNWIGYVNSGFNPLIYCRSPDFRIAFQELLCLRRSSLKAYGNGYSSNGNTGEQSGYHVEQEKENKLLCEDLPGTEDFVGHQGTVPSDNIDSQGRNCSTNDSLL
Sequence of KiSS-1 receptor (Homo sapiens) (Q969F8 whole entry, looked up): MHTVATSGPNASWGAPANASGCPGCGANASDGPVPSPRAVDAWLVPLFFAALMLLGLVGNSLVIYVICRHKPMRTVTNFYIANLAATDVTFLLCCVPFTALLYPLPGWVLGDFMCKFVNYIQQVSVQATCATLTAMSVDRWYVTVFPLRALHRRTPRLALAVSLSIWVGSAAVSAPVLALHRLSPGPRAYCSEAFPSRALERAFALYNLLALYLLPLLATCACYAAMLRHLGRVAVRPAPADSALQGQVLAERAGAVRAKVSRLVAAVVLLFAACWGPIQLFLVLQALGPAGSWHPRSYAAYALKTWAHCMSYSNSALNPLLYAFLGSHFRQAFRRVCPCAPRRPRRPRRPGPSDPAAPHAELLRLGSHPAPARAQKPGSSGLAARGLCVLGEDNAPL
Sequence of Gonadotropin-releasing hormone receptor (Homo sapiens) (P30968 whole entry, looked up): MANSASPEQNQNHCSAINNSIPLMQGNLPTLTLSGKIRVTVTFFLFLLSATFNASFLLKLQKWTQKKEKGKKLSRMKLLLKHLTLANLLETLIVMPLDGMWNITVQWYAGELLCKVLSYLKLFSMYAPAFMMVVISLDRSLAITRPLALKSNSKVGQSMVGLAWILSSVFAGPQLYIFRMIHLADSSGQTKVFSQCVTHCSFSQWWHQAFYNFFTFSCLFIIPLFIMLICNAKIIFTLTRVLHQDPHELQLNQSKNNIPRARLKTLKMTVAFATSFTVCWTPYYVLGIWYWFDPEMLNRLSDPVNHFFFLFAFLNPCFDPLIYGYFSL
Sequence of Muscarinic acetylcholine receptor M1 (Homo sapiens) (P11229 whole entry, looked up): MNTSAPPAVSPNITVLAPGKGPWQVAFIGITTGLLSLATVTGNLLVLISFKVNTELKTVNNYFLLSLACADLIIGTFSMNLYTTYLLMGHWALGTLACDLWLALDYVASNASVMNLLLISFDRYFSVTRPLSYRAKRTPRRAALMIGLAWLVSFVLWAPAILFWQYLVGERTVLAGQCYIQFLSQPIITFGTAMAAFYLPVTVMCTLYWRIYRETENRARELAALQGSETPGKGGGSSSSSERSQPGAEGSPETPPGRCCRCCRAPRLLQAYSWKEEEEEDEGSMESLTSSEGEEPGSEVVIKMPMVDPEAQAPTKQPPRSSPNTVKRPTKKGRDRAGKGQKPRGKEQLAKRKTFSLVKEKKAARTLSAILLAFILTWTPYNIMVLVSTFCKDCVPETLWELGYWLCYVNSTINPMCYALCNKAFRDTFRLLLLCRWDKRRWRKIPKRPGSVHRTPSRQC

SMILES | Potency [1] | Potency [2] | Potency [3] | Potency [4] | Potency [5] | Potency [6] | Potency [7] | Potency [8] | Potency [9] | Potency [10] | Potency [11] | Potency [12] | Potency [13] | Potency [14] | Potency [15] | Potency [16] | Potency [17] | Potency [18] | Potency [19] | Potency [20]
CCNc1nc(Cl)nc(NCC)n1 | inactive | inactive | inactive | inactive | inactive | inactive | inactive | inactive | inactive | inactive | inactive | inactive | inactive | inactive | inactive | inactive | inactive | inactive |  | 
COC(=O)c1ccccc1N | inactive | inactive | inactive | inactive | inactive | inactive | inactive | inactive | inactive | inactive | inactive | inactive | inactive | inactive |  | inactive | inactive | inactive | inactive | 
CC(Cl)Cl | inactive | 5.84 µM (active) | inactive | inactive | inactive | inactive | inactive | inactive | inactive | inactive | inactive | inactive | inactive | inactive | inactive | inactive |  |  | inactive | 
CCBr | inactive | inactive | inactive | inactive | inactive | inactive | inactive | inactive | inactive | inactive | inactive | inactive | inactive | inactive | inactive |  | inactive | inactive | inactive | 
NNC(N)=S | 16 µM (active) | 21.7 µM (active) | inactive | inactive | inactive | inactive | inactive | inactive | inactive | inactive |  | inactive | inactive | inactive | inactive | inactive | inactive | inactive | inactive | 
CC(C)c1ccc(CO)cc1 | inactive | inactive | inactive | inactive | inactive | inactive | inactive |  | inactive | inactive | inactive | inactive | inactive | inactive | inactive | inactive |  | inactive | inactive | inactive
O=C([O-])c1ccccn1.O=C([O-])c1ccccn1.O=C([O-])c1ccccn1.[Cr+3] | inactive | inactive | inactive | inactive | inactive | inactive | inactive |  | inactive | inactive | inactive | inactive | inactive | inactive | inactive | inactive | inactive | inactive |  | inactive
COC(=O)C(Br)CBr (stereo unspecified) | inactive | inactive | inactive | inactive | inactive | inactive | inactive |  | inactive | inactive | inactive | inactive | inactive | inactive | inactive | inactive |  | inactive | inactive | inactive
CN(C)CCC#N | inactive | inactive | inactive | inactive | inactive | inactive | inactive |  | inactive | inactive | inactive | inactive | inactive | inactive | inactive | inactive | inactive |  | inactive | inactive
